Bioassay records as filed in PubChem.
Most compounds without a hit are left out; they make up all but 3.5% or so of the library.
ERb coact inh: inhibitors of ERβ-SRC1 coactivator interaction, primary screen, biochemical, TR-FRET, ERβ LBD, SRC-1 peptide | Estrogen receptor beta (Homo sapiens), Q92731 | TR-FRET ER-beta LBD / SRC1-Cy5 peptide binding; receptor agonist-loaded with 1 µM estradiol | inhibition, % at 25.6 µM | hit rate 1.3% among 86,000;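 active = compounds whose percent inhibition of the receptor-coactivator binding signal exceeds about 50% in the single-dose screen, limit read from the data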;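 also: 0% = receptor plus peptide wells without compound and 100% = peptide-only wells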
CD11b adhes enh: enhancers of CD11b/CD18 adhesion to fibrinogen, primary screen, K562 cells, luminescence; Integrin beta-2 (Homo sapiens) + Integrin alpha-M (Homo sapiens), P05107+P11215; ATPlite luminescence; activation, % at 10 µM; hit rate 0.07% among 93,000; AID 1499, 2009;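 active = 10 µM primary screen giving 50% or more activity, confirmed by 40% or more on retest at that dose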
FAK blocker: FAK kinase inhibitors, primary screen, biochemical; Focal adhesion kinase 1 (Homo sapiens), Q05397; biochemical FAK kinase activity assay; inhibition, %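 (tested at 7 µM)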; hit rate 0.84% among 97,000; AID 727, 2007; in the data active = inhibition above about 19%;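 also: 0% = DMSO and 100% = reference compound high control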
Target sequence (Q05397 whole entry, looked up): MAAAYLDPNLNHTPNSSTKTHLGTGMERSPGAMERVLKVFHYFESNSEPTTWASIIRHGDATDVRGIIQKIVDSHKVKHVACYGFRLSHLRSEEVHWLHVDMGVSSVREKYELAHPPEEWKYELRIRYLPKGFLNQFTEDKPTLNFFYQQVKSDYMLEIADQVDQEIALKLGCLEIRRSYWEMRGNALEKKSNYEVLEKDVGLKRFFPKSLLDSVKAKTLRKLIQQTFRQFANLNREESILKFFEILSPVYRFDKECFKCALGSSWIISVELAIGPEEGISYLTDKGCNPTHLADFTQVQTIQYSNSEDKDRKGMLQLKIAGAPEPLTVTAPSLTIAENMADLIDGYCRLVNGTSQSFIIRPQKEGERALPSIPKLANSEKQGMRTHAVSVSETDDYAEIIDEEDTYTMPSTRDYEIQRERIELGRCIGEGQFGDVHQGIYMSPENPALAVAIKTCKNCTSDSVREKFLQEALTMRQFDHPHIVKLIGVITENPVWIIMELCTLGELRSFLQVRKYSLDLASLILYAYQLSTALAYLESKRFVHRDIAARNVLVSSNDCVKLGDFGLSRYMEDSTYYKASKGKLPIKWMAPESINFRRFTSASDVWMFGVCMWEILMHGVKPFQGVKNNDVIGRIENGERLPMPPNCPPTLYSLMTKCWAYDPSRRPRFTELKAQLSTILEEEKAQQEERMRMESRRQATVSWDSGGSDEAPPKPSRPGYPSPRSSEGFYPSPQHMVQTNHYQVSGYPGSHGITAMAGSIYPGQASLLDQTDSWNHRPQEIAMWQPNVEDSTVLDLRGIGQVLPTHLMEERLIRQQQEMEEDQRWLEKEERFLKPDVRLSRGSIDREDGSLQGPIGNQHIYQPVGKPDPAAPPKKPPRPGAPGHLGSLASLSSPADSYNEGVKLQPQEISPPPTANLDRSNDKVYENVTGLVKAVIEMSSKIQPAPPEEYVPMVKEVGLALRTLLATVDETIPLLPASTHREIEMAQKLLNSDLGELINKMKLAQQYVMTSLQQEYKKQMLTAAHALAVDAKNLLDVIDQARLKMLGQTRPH
ERa coact inh: ERα–SRC-1 coactivator interaction inhibitors, primary screen, biochemical, TR-FRET, ERα LBD, estradiol-bound. Estrogen receptor (Homo sapiens), P03372. TR-FRET ER-alpha LBD / SRC-1 peptide. inhibition, % at 25.6 µM. hit rate 1.7% among 86,000; in the data active = inhibition above about 50%;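 also: 0% = receptor plus peptide control and 100% = peptide only without receptor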
ERa SRC1 pot: enhancers of ERα–SRC-1 coactivator binding, primary screen, biochemical, TR-FRET, ERα LBD, low estradiol. coactivator binding (% of control), % at 25.6 µM. TR-FRET ERalpha-LBD/SRC-Cy5 coactivator binding, 2 h; 100 = basal binding, no effect. hit rate 1.3% among 86,000. Estrogen receptor (Homo sapiens), P03372; in the data active = activity above about 200%;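 also: binding measured in presence of low estradiol as agonist stimulus; 0% = peptide alone without receptor and 100% = receptor with peptide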
Mac1 fbg inh: inhibitors of CD11b/CD18 adhesion to fibrinogen, primary screen, K562 cells, luminescence; ATPlite luminescence; Mn2+ added to activate the integrin; inhibition, % at 10 µM; hit rate 0.54% among 93,000;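 active = primary inhibition of 50% or more at 10 µM, then 40% or more on retest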
An asterisk follows results filed as active; · = no result given; [ ] = dose if it differs, or a comment.

SMILES	ERb coact inh	CD11b adhes enh	FAK blocker	ERa coact inh	ERa SRC1 pot	Mac1 fbg inh
N#CC(C(=O)Nc1ccc(Cl)c(Cl)c1)=C1Nc2ccccc2N1	70.0*[fluorescence artefact?]	-1.9	-2.1	79.4*[fluorescence artefact?]	45.9	3.2
CCOC(=O)C1CCN(Cc2cnc(Oc3ccc(OC)cc3)s2)CC1	·	·	0.6	·	·	·
NC(=O)N1CCN(C(=O)c2ccco2)CC1	-5.7	-2.7	-1.4	3.6	105.9	10.1
Brc1ccccc1-c1nnc(CSc2nnnn2-c2ccccc2)o1	26.6	5.0	3.2	51.0*	88.0	-6.2
CCOC(=O)c1ccc(NC(=O)N2CC(C)OC(C)C2)cc1 (stereo not given)	-3.7	-8.0	0.0	13.2	120.1	6.4
O=C(OCc1cc2ccccc2[nH]c1=O)c1cccs1	·	-1.0	·	·	·	-0.6
COc1cc(CCC(=O)Nc2cccc(C(F)(F)F)c2)cc(OC)c1OC	·	2.0	·	·	·	-13.8
COC(=O)c1ccc2c(=O)n(CCCCCC(=O)NCc3ccc4c(c3)OCO4)c(=O)[nH]c2c1	43.1	3.3	15.2	88.2*	77.7	-58.4
Cc1cc(S(=O)(=O)NCC(=O)O)ccc1F	-3.3	-1.1	-5.7	1.6	90.1	-43.0
Cc1cccc2c(C(=O)n3cccn3)cc(-c3ccccc3Cl)nc12	·	5.6	·	·	·	7.0
CCCc1cc(C(N)=O)c(NC(=O)C2CCCO2)s1 (stereo not given)	5.4	·	0.9	5.1	98.8	·
N#Cc1c(NC(=O)CSc2nnc(-c3ccco3)n2-c2ccccc2)sc2c1CCC2	38.3	13.8	2.3	43.7	60.8	3.7
CCOC(=O)C1CCCN(CC(=O)Nc2c(C(=O)OC)[nH]c3ccc(C)cc23)C1 (stereo not given)	-5.5	-1.3	-0.4	-11.8	99.4	1.6
COc1ccc2c(=O)c3c(=O)n(Cc4ccco4)c(-c4ccco4)nc3oc2c1	60.3*	-1.7	9.8	75.2*[fluorescence artefact?]	48.8	2.7
COc1ccccc1NC(=O)CSc1nnc(-c2ccccn2)n1Cc1ccco1	3.5	-4.9	-8.3	-10.9	125.8	1.0
Brc1ccc2c(c1)c1nc3ccccc3nc1n2CCN1CCOCC1	44.8	·	·	55.8*[fluorescence artefact?]	99.5	·
COc1ccc(Cn2c(-c3ccco3)nc3oc4cc(OC)ccc4c(=O)c3c2=O)cc1	53.8*[fluorescence artefact?]	3.6	3.7	49.5	570.8*[fluorescence artefact?]	-6.7
NC(=O)c1c(NC(=O)COC(=O)CSc2nnc(-c3ccc(Cl)cc3)o2)sc2c1CCC2	45.9	64.6	4.4	58.3*[fluorescence artefact?]	41.2	-1.9
COc1ccc(NS(=O)(=O)c2cc(NC(=O)/C=C/c3cccs3)ccc2N2CCOCC2)cc1	·	16.8	·	·	·	8.7
Nc1c(C(=O)NCC2CCCO2)c2nc3ccccc3nc2n1/N=C/c1ccncc1 (stereo not given)	0.1	·	·	-22.2	313.7*[fluorescence artefact?]	·
Cc1cc(=O)[nH]c(SCC(=O)NCc2ccco2)n1	65.7*	·	8.0	50.0	56.2	·
Cn1c(C(=O)NC2CCCCCC2)cc2c(=O)n(C)c3ccccc3c21	28.4	32.5	5.3	22.8	223.3*[fluorescence artefact?]	-2.3
O=C(Nc1cccc(Cl)c1Cl)C1CCN(c2ncccn2)CC1	-6.1	·	1.0	-9.0	206.2*	·
COc1ccc2nc(NC(=O)c3cnccn3)sc2c1	49.9	10.2	0.3	75.1*[fluorescence artefact?]	46.1	5.9
Cc1ccc(S(=O)(=O)CC(=O)Nc2ccc(S(=O)(=O)Nc3onc(C)c3C)cc2)cc1	-1.8	3.6	-1.3	1.9	120.8	-26.7
SMILES	ERb coact inh	CD11b adhes enh	FAK blocker	ERa coact inh	ERa SRC1 pot	Mac1 fbg inh
Cn1c(C(=O)NCc2cccs2)cc2c(=O)n(C)c3ccccc3c21	7.5	-1.7	-9.3	-1.0	512.8*[fluorescence artefact?]	2.9
Cc1cccc(-n2c(SCc3cc(=O)n4c(C)cccc4n3)nc3[nH]ncc3c2=O)c1	53.1*	-2.3	0.9	-5.9	82.1	6.6
COCCCNC(=O)c1ccc2c(=O)n(Cc3ccc4c(c3)OCO4)c(=S)[nH]c2c1	47.1	6.9	-3.3	57.6*	120.9	-13.8
COc1cc(C(=O)NCCCN2CCCC2=O)cc(OC)c1OC	2.0	-2.6	0.4	3.4	121.2	-16.3
Cc1ccc(-c2cc(C(=O)Nc3ccccc3C)c3ccccc3n2)o1	56.2*[fluorescence artefact?]	·	1.4	78.0*[fluorescence artefact?]	65.6	·
CCCCOc1ccc(C(=O)Nc2ccncc2)cc1	2.0	-8.7	2.8	-15.4	101.1	96.1*
Cc1ccc(NC(=S)Nc2ccc(Cl)c(Cl)c2)c(OC(F)F)c1	·	-10.5	·	·	·	98.6
COCCn1cnc2c1c(=O)n(CC(=O)OCC(=O)NCC(F)(F)F)c(=O)n2Cc1ccccc1	·	3.6	·	·	·	-16.0
O=C(NCc1ccccn1)c1ccc(/C=N/O)nc1	65.8*[fluorescence artefact?]	-3.5	3.9	1.1	92.1	-13.5
CCCCCOc1ccccc1C(=O)NCC(=O)O	79.2*[fluorescence artefact?]	·	-6.8	-3.2	119.5	·
CCN(CC)c1ccc(NC(=O)c2cnc3ccccn3c2=O)c(C)c1	-1.2	-1.1	·	-40.7	628.6*[fluorescence artefact?]	-5.1
O=C(Nc1cccc(Cn2cccn2)c1)c1cc2c(s1)CCCC2	10.5	-1.2	4.2	13.8	115.9	25.6
C/C(N)=C(/C#N)C(=O)CSc1nnc(Nc2ccccc2C)s1	65.5*	5.9	9.2	51.2*[fluorescence artefact?]	42.3	-11.6
Cc1ccc(NC(=O)/C(=C/c2cccc([N+](=O)[O-])c2)NC(=O)C2CCCCC2)c(C)c1	28.5	·	3.3	54.9*	63.5	·
COc1cc(C(c2sc3nc(C)nn3c2O)N2CCOCC2)cc(OC)c1OC (stereo not given)	·	·	-10.0	·	·	·
Cc1cccc(-n2nc3c(c2NC(=O)c2ccc(Br)o2)CSC3)c1	-0.4	22.5	-0.9	0.6	210.8*	-9.6
COC(=O)C1CCN(C(=O)COC(=O)c2n[nH]c3ccccc23)CC1	-10.5	·	-2.8	-3.9	115.9	·
COc1ccc(CN2CCN(S(=O)(=O)c3ccc(F)cc3)CC2)cc1OC	-4.1	-4.3	-4.1	-3.0	100.6	-1.3
COC(=O)c1ccccc1NC(=O)c1cccs1	20.0	-0.1	0.3	14.8	107.4	3.2
O=C(O)C1CC1c1ccc(Br)cc1 (stereo not given)	12.8	-6.7	0.7	8.8	88.4	6.0
Cc1nc2ccc3nc(NC(=O)c4ccc(S(=O)(=O)N5CCOCC5)cc4)sc3c2s1	·	·	-0.7	·	·	·
CCCCC(=O)NC(=S)NNC(=O)CC	-8.2	·	-3.0	1.6	87.5	·
CCOC(=O)CS(=O)(=O)c1ccc(C(F)(F)F)cn1	·	-1.8	-3.2	·	·	-5.1
